The target in one assay is Albumin (Bos taurus) (UniProt P02769). Briefly: compounds binding labelled BSA control protein – biochemical, small-molecule microarray, Alexa647 label, 635/667 nm fluorescence, artefact control for SMM control protein annotation, profiling panel (AID 1118).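 Also: score merges 667 nm emission intensity and signal-to-noise per printed compound spot.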 As to conditions: BSA-A647 binding, fluorescence 635 nm, higher = more signal.
Assay [1] can be described thus: probe aXIP binding to arrayed compounds – biochemical, NeuroSMM set, 635/667 nm fluorescence, primary screen (AID 1119).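 Also: probe is the protein aXip251-270 applied at 1 µg/mL to compound-printed slides; binding of probe to printed compounds measured as 667 nm fluorescence plus signal to noise.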 As to conditions: small-molecule microarray, higher = more signal, called active from +8 up or from −8 down.
A short description of assay [2]: probe aNOTCH3 binding on compound microarray – biochemical, small-molecule microarray, 635/667 nm fluorescence, primary screen (AID 1120).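 Also: probe is a biotin-tagged antibody raised against NOTCH3 rather than NOTCH3 protein; score merges spot fluorescence near 667 nm with spot signal to noise.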 The settings on record: higher = more signal.
Assay [3] in a line: probe aNOTCH2 binding on compound microarray – biochemical, small-molecule microarray, 635/667 nm fluorescence, primary screen (AID 1121).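 Also: score merges feature fluorescence read at 667 nm with its signal to noise.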 As to conditions: higher = more signal.
Assay [4] deals with Carbonic anhydrase 2 (Homo sapiens) (UniProt P00918). Briefly: compounds binding carbonic anhydrase 2 – biochemical, small-molecule microarray, Alexa647-labelled CAII, profiling panel (AID 1122). As to conditions: CAII-A647 binding fluorescence, higher = more signal.
Assay [5] can be described thus: COS7 lysate on small-molecule microarray, probe aHis, 635 nm (AID 1123).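 Also: z-score combines 667nm fluorescence intensity with signal-to-noise per printed compound spot.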 As to conditions: COS7 cell lysate, fluorescence, higher = more signal.
Assay [6] can be described thus: probe aLAP1 signal on lysate-treated microarray – cell lysate, small-molecule microarray, COS7 lysate, primary screen (AID 1124).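 Also: lysate comes from COS7 cells expressing LAP1 and is applied at 0.3 µg/mL; score merges spot fluorescence near 667 nm with signal-to-noise over triplicate slides.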 As to conditions: probe aLAP1, fluorescence, higher = more signal.
The subject of another assay is Sam68 (KHDRBS1). The assay is described as follows: compounds binding KHDRBS1 protein – biochemical, small-molecule microarray, 635 nm fluorescence, primary screen (AID 1125).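 Also: score merges 667 nm channel intensity with signal to noise over triplicate slides.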 As to conditions: higher = more signal.
Assay [7] concerns Chordin-like protein 2 (CHRDL2). The assay is described as follows: compounds binding chordin-like 2 – biochemical, small-molecule microarray, 635 nm fluorescence, primary screen (AID 1126).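 Also: printed compound slides probed with Chrdl2 protein at 4 µg/mL for 1 h at 4 C; score merges 667 nm emission intensity with signal to noise over three replicate slides.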 As to conditions: fluorescence 635 nm, higher = more signal.
Assay [8] addresses Concanavalin-A (Canavalia ensiformis) (UniProt P02866). Briefly: compounds binding concanavalin A lectin – biochemical, small-molecule microarray, Alexa647 label, 635 nm, artefact control for SMM control protein annotation, primary screen (AID 1127).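 Also: z combines 667 nm emission intensity with signal-to-noise across three replicate slides.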 As to conditions: ConA-A647 binding fluorescence, higher = more signal.
A short description of assay [9]: compounds binding Alexa647 anti-His antibody – biochemical, small-molecule microarray, 635 nm fluorescence, artefact control for SMM control protein annotation, primary screen (AID 1128).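 Also: score merges feature fluorescence with signal-to-noise for each printed compound spot.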 The settings on record: higher = more signal.
The subject of assay [10] is Human papillomavirus type 1a E7 protein (residues 1-88). The assay is described as follows: HPV1a E7 small-molecule binders, primary screen, biochemical, small-molecule microarray, residues 1-88, 635 nm (AID 1129). As to conditions: small-molecule microarray binding, fluorescence 635 nm; higher = more signal.
Assay [11] addresses Focal adhesion kinase 1 (Homo sapiens) (UniProt Q05397). Briefly: PTK2 protein binding on printed compound slides – biochemical, small-molecule microarray, 635/667 nm fluorescence, BSA, DTT, primary screen (AID 1130).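 Also: composite of spot emission at 667 nm and signal to noise over triplicate slides.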 The settings on record: 635 nm fluorescence, higher = more signal.
Assay [12] concerns Fibrinogen (Alexa647-labelled). Briefly: Alexa647-fibrinogen binding to printed small molecules – biochemical, small-molecule microarray, 635/667 nm fluorescence, artefact control for SMM control-protein annotation, profiling panel (AID 1131).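 Also: z-score merges 667 nm fluorescence with per-spot signal-to-noise over triplicate slides.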 As to conditions: fibrinogen-A647 binding fluorescence, higher = more signal.
Assay [13] has as its target Follistatin (Homo sapiens) (UniProt P19883). The assay is described as follows: FST protein binding to printed compounds – biochemical, small-molecule microarray, 635/667 nm fluorescence, primary screen (AID 1132). The settings on record: 635 nm fluorescence, higher = more signal.
Assay [14] addresses Fibroblast growth factor 2 (Homo sapiens) (UniProt P09038). The assay is described as follows: basic fibroblast growth factor binding to printed compounds – biochemical, small-molecule microarray, 635/667 nm fluorescence, primary screen (AID 1133). The settings on record: FGF2, fluorescence 635/667, higher = more signal.
Assay [15] in a line: JC-1 mitochondrial potential readout, lung cancer cells – cell-based, A549, JC-1 fluorescence, basal, 24 h, 100 nL, profiling panel (AID 1138).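 Also: A549 lung adenocarcinoma cells under basal conditions with no added stimulus; test concentration not given here.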 As to conditions: higher = more signal.
Another assay concerns Lefty1. Briefly: Lefty1 protein binding to printed compounds – biochemical, small-molecule microarray, 635/667 nm fluorescence, primary screen (AID 1139). As to conditions: fluorescence 635/667, higher = more signal.
Assay [16] relates to wheat germ agglutinin (Triticum aestivum), Alexa647-labelled. The assay is described as follows: Alexa647-WGA lectin binding to printed small molecules – biochemical, small-molecule microarray, 635/667 nm fluorescence, artefact control for SMM control-protein annotation, profiling panel (AID 1140).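 Also: score merges 667 nm feature emission with signal to noise over triplicate slides.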 The settings on record: WGA-A647 binding, 635 nm fluorescence, higher = more signal.

Assay [17] deals with Luciferin 4-monooxygenase (Photinus pyralis) (UniProt P08659). Briefly: inhibition of purified Photinus pyralis luciferase – biochemical, luminescence, purified enzyme, 2006 set, primary screen (AID 1141).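 Also: cell-free assay with purified firefly luciferase at 100 ng per well in PBS; test concentration not given here.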 As to conditions: purified firefly luciferase, SteadyGlo luminescence, 30 min; higher = more signal, called active from +8 up or from −8 down.

Active and inactive are the calls of the source.

Sequence of Albumin (Bos taurus) (P02769 whole entry, looked up): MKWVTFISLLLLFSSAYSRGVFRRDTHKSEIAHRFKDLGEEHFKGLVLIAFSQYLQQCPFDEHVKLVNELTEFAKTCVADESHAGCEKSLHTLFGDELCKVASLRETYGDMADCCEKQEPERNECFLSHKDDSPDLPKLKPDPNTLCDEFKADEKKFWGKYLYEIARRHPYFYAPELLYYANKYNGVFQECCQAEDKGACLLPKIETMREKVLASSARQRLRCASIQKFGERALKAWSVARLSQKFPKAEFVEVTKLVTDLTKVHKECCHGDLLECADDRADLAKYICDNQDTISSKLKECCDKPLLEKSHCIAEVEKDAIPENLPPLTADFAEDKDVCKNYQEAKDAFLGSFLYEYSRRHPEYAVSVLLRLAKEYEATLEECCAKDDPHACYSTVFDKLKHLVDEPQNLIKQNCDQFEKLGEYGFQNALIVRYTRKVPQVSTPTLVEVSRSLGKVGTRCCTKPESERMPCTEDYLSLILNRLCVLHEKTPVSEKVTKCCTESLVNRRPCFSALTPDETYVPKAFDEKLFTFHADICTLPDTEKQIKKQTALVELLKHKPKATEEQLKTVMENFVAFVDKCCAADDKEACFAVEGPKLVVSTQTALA
Sequence of Focal adhesion kinase 1 (Homo sapiens) (Q05397 whole entry, looked up): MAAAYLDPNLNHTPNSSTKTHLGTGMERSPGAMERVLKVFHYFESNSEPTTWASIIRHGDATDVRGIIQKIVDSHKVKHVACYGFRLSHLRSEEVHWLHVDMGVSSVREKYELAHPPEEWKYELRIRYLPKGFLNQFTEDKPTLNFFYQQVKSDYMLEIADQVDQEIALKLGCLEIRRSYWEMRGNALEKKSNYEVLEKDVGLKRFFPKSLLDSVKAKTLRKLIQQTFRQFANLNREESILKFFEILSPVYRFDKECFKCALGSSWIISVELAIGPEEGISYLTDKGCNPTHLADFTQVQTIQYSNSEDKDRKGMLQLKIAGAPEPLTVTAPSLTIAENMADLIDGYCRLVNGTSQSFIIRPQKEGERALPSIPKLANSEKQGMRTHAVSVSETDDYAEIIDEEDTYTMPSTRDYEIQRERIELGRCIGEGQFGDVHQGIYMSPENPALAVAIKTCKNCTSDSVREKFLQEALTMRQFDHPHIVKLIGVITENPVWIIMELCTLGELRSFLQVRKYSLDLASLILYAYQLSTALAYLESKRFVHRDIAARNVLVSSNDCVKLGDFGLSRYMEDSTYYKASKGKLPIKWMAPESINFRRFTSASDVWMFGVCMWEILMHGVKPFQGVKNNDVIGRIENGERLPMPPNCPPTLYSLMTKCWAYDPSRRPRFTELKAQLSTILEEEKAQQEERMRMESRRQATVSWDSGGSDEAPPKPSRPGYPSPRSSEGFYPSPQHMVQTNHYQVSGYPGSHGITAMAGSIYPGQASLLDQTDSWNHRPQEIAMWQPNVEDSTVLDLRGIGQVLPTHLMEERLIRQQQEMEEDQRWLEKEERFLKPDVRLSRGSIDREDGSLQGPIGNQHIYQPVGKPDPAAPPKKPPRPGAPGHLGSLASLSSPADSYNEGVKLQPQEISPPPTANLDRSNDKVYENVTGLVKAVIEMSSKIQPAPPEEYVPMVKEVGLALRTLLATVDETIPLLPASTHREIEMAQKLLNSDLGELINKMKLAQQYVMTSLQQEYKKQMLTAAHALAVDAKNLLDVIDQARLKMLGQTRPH
Sequence of Concanavalin-A (Canavalia ensiformis) (P02866 whole entry, looked up): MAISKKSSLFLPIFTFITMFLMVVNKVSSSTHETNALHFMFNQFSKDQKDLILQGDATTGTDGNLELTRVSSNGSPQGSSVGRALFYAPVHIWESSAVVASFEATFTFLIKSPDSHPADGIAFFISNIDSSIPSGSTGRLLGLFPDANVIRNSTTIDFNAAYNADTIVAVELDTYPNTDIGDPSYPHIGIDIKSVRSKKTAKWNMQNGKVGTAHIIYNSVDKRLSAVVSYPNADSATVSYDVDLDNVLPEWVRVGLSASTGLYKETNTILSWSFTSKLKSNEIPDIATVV
Sequence of Follistatin (Homo sapiens) (P19883 whole entry, looked up): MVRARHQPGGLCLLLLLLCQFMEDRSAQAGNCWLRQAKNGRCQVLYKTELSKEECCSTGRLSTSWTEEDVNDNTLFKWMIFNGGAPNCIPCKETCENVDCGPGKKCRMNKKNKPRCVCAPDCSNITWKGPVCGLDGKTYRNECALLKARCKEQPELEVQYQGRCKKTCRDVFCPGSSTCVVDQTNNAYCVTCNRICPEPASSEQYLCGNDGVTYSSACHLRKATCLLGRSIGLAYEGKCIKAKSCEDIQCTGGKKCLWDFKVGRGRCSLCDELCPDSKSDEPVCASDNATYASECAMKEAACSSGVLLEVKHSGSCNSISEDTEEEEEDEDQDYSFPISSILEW
Sequence of Fibroblast growth factor 2 (Homo sapiens) (P09038 whole entry, looked up): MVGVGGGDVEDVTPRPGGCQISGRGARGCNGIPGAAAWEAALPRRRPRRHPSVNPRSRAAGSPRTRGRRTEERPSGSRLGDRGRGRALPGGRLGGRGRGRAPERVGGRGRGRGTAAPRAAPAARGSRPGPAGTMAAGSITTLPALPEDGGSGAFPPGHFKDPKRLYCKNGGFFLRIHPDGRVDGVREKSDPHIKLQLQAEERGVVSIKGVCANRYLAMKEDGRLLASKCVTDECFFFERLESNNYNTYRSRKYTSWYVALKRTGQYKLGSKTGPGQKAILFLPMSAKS
Sequence of Luciferin 4-monooxygenase (Photinus pyralis) (P08659 whole entry, looked up): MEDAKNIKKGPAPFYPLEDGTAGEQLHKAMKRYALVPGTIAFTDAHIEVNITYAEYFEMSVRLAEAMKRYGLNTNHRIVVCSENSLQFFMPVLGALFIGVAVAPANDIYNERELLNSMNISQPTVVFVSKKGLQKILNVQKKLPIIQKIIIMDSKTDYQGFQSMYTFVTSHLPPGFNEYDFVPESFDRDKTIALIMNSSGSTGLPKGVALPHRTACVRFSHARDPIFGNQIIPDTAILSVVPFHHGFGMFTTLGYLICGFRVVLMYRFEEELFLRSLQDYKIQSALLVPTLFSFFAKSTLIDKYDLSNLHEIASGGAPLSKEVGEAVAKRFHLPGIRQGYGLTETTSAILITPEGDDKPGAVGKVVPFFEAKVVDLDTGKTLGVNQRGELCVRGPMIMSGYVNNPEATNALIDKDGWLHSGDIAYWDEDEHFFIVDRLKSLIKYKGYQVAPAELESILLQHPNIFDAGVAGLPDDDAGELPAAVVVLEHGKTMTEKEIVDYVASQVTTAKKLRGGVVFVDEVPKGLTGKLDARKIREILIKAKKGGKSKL

For `CC1CC/C=C\[C@H]2OC34C=CCN(C(C)C)C(=O)[C@H]3N(C(CO)C(C)C)C(=O)[C@@H]4C2C(=O)O1` (stereo not given in full), the composite z-score was -0.314 in the assay with Albumin (Bos taurus); -0.15 in [2]; -0.125 in assay [3]; 0.831 in assay [4]; 0.669 in [5]; -0.0978 in assay [6]. Further, the composite z-score with Sam68 (KHDRBS1) is -1.57; in assay [7] it was -1.36; in [8] it was -2.39; in assay [9], -1.64; in assay [10], -2; in assay [11], 1. The composite z-score in assay [12] was -1.9; in assay [13], -0.459; in assay [14], -0.294; with Lefty1, -1.02; in assay [16] it was -2.12. Further, the composite Z-score in [1] is -0.481 (inactive). The results for the z-score in [15] and in assay [17] were 1.01 and -1.3 (inactive), respectively.

On to `C=CCNC(=O)[C@@H]1[C@H]2C(=O)O[C@H](c3ccccc3)[C@H](c3ccccc3)N2[C@H](c2ccc(O)cc2)[C@@]12C(=O)Nc1ccccc12`, for which the composite z-score is -0.989 with Albumin (Bos taurus); -0.246 in [2]; -0.22 in assay [3]; 0.55 in assay [4]; 1.12 in assay [5]; 0.324 in assay [6]. Besides, the composite z-score with Sam68 (KHDRBS1) is 0.502; in assay [7], -0.939; in assay [8], 0.516; in assay [9], -0.391; in assay [10] it was -0.227; in assay [11] it was 0.394. For the same compound, the composite z-score in [12] was -0.0121; in assay [13], 0.981; in assay [14] it was 0.143; with Lefty1, 0.52; in [16], 0.567. Also, the composite Z-score in [1] is 0.0737 (inactive). Further, the z-score was 0.715 in [15] and -1.03 (inactive) in assay [17].

With `C=CC[C@@]1(C(=O)NCc2ccccc2)N=C(c2ccc(OCCCO)cc2)O[C@@H]1c1ccccc1`, the composite z-score in the assay with Albumin (Bos taurus) was 0.864; in [2], 0.0762; in assay [3], -0.061; in assay [4], 0.493; in [5], 2.56; in assay [6] it was 0.268. Further, the composite z-score in the assay with Sam68 (KHDRBS1) was 0.966; in assay [7], -0.353; in assay [8] it was 0.454; in assay [9], 1.11; in [10], 1.16; in assay [11], 0.997. In addition, the composite z-score in [12] is -0.017; in assay [13], -0.646; in [14], -1.1; in the assay with Lefty1 it was -0.865; in assay [16], 0.539. For the same compound, in assay [1], the composite Z-score was 0.118 (inactive). Moreover, the z-score in [15] was 0.215; in assay [17], -1.05 (inactive).

For `C#CCN1C(C(=O)OCC)OC[C@H]1c1ccccc1` (stereo not given in full), the composite z-score is -0.0202 with Albumin (Bos taurus); -0.128 in assay [2]; -0.0861 in assay [3]; -0.0406 in assay [4]; 4.71 in assay [5]; 0.847 in assay [6]. The composite z-score is 0.487 in the assay with Sam68 (KHDRBS1); 0.602 in assay [7]; 0.303 in assay [8]; 0.264 in [9]; -0.334 in assay [10]; 5.01 in assay [11]. In addition, the composite z-score in [12] was 0.559; in assay [13], 0.552; in [14] it was 0.469; with Lefty1, 0.732; in assay [16], 0.299. Also, in [1], the composite Z-score is 0.369 (inactive). Also, the values for the z-score in assay [15] and in assay [17] were 0.833 and -0.547 (inactive), respectively.

`C=CCNC(=O)[C@@H]1[C@H]2C(=O)O[C@H](c3ccccc3)[C@H](c3ccccc3)N2[C@H](c2ccc(O)cc2)[C@@]12C(=O)N(C(=O)OCCOC)c1ccc(C#Cc3ccc(OC)cc3)cc12`: the composite z-score was -0.0706 with Albumin (Bos taurus); 0.13 in assay [2]; 0.0406 in [3]; 0.484 in assay [4]; 1.46 in assay [5]; 0.478 in assay [6]. The composite z-score in the assay with Sam68 (KHDRBS1) was determined as 1.32; in [7], 0.455; in assay [8], 1.12; in assay [9] it was 0.539; in assay [10], 1.13; in assay [11], 1.68. Also, the composite z-score amounted to 0.8 in assay [12]; 0.949 in assay [13]; 0.915 in assay [14]; 0.544 in the assay on Lefty1; 1.06 in assay [16]. For the same compound, in [1], the composite Z-score was 0.574 (inactive). The z-score is -0.0671 in assay [15] and -1.23 (inactive) in [17].

Source of the values: PubChem BioAssay.
